Assay outcomes deposited in PubChem BioAssay by National Center for Advancing Translational Sciences (NCATS).
An excerpt weighted towards active compounds, which were near 11% of everything screened.
ALDH1A1 inh = blocks purified human ALDH1A1 activity. Potency, µM (top dose mostly 75.3 µM), for inactives: at the top dose activity, negative = inhibition, actives largely listed as inhibitors. Purified ALDH1A1, NADH fluorescence, propionaldehyde substrate. actives 7.3% (n = 220,000). P00352;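 also: potency is read from the fitted curve at half-maximal effect; plate controls were no enzyme wells and a reference inhibitor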
Target sequence (P00352 whole entry, looked up): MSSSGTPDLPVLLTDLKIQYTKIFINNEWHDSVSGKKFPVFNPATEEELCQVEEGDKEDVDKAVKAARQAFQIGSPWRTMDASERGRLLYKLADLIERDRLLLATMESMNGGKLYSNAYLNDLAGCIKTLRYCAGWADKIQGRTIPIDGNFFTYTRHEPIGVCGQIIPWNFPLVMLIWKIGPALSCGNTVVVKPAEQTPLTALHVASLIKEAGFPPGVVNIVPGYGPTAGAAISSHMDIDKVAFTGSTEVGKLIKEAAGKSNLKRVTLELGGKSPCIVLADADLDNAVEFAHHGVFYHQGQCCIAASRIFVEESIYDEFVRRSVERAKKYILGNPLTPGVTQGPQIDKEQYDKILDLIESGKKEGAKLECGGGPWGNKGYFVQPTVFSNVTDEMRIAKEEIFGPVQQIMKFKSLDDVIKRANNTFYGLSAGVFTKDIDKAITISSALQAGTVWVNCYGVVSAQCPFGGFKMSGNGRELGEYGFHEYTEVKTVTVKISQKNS
HPGD block = HPGD (human) dehydrogenase inhibition. P15428. purified HPGD, NADH fluorescence kinetic, PGE2 substrate. Potency, µM, inactives show at the highest dose activity change, negative = inhibition, hits mostly inhibitors. actives 4.3% (n = 150,000); also: potency is read from the fitted curve at half-maximal effect
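NADH formation kinetics: reaction with 30 uM PGE2 and 1 mM NAD+ (final), 20 nM enzyme, Tris-HCl pH 8 with Tween 20, after 15 min compound preincubation at room temperature. Fluorescence change, last versus first of five reads.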
PNC inhibitor = perinucleolar compartment assembly inhibition; activity change (PNC), negative = inhibition, % at 10 µM; AID 2417; PC3M PTB-GFP, PNC prevalence imaging, 16 h; hits give low values; actives 3.1% (n = 140,000);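 active = readout at or below -70, meaning at least 70% loss of cells showing the perinucleolar compartment, a nuclear body marking cancer cells; inconclusive = readout between -30 and a set limit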;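 also: plate controls were DMSO wells for no effect and camptothecin positive control wells for full effect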
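Compounds are pinned in duplicate onto adhered PC3M cells stably expressing GFP-tagged PTB and incubated 16 h at 37 C. Cells are then fixed, nuclei stained with Hoechst, and PNC-positive cells counted.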
An asterisk follows results filed as active; ? = inconclusive; . = no result shown; [ ] = remark or other dose. Unless noted, calls follow the shape of the dose curve; as a rule, active = well fitted inhibition curve with a large enough effect (not every such curve was filed as active); inconclusive = small, poorly fitted or top-dose-only effect, or another doubt; inactive = no such curve, though single readings can be large or run the other way. Unless noted, % is scaled to controls: 0 for no effect and ±100 for the full control effect.

SMILES	ALDH1A1 inh	HPGD block	PNC inhibitor
COc1ccc(C(=O)OCN2C(=O)c3ccccc3C2=O)cc1	-6%	.	.
O=C(c1ccncc1)N1CCC2(CC1)CCN(c1ccncc1)CC2	-4%	-3%	.
COCCn1c(=O)c(-c2cccc(C#N)c2)nc2cnc(N(C)C)nc21	-15%	.	.
COc1ccc(O[C@H]2C=C[C@@H](c3ccccc3)O[C@H]2COC(=O)CC/C(C)=N\O[C@@H](C)CN2CCCc3nc(C)c(C)cc32)cc1	-10%[13.5 µM]	.	.
O=C(O)c1cccc(SSc2cccc(C(=O)O)c2)c1	-11%[13.5 µM]	4.5µM*	.
COc1ccc(-c2cc(C(F)(F)F)n3nc(C(=O)N4CCCCC4)cc3n2)cc1	?	?	-19
COC(=O)CN(c1ccccc1C)S(C)(=O)=O	13%	2%	-11
CCn1c(SCC(=O)NCc2ccccc2)nc2nc3c(cc2c1=O)CCCC3	-16%	.	.
CCC1CCc2c(sc(NC(=O)C3c4ccccc4Oc4ccccc43)c2C(N)=O)C1 (configuration not stated)	?	?	-95*
COc1ccc(OCC2CN3C(CCC(C)C3c3ccc(Br)cc3)C(=O)O2)cc1 (configuration not stated)	6%[13.5 µM]	.	.
O=C(COC(=O)CNC(=O)c1ccccc1)Nc1nc(-c2ccccc2)cs1	-11%	-2%	28
O=C(N/N=C/c1ccc(Cl)cc1)C1CC12CCC2 (configuration not stated)	5%	.	.
Cc1ccc(Nc2nc3c(s2)CCC3)c(C)c1	?	-12%	-27
Cc1ccsc1/C=N/N1CCN(Cc2ccccc2)CC1	16µM*	.	.
N[C@@]1(C(=O)O)CO[C@H]2[C@H](C(=O)O)[C@H]21	-9%	-9%	.
COc1ccc(Cl)cc1S(=O)(=O)N1CCN=C1C	15%	-3%	39
CCN(CC)S(=O)(=O)c1cccc(-c2n[nH]c(=S)n2C)c1	1%	.	.
O=C1OCC(CO)(CO)N=C1NNc1ccc(Cl)c(Cl)c1	0%	-1%	22
CCOC(=O)N/N=C1/C[C@@H](O)[C@@H](O)[C@@H]2[C@@H]3C(=O)N([C@@H](C)c4ccccc4)C(=O)[C@H]3CC[C@H]12	7%[13.5 µM]	.	.
COC(=O)[C@@H]1C[C@@]2(O)[C@H](O)[C@H](O)[C@H](O)C[C@H]2N1Cc1ccc(N2CCOCC2)cc1	?	-21%	.
N#Cc1c(-c2ccco2)cc(C2CC2)nc1SCC(=O)c1ccccc1	?	.	-21
CCn1c(C)nc([N+](=O)[O-])c1Sc1ccc(F)cc1	?	-27%	?
O=C(c1ccccc1)N1CCCCC(Sc2nnnn2-c2ccccc2)C1=O (configuration not stated)	3.5µM*	-11%	-12
Clc1ccc(NNc2ccnc3cc(Cl)ccc23)cc1	-8%	-19%	-14
O=C(c1cc([N+](=O)[O-])ccc1Cl)N1c2ccccc2Sc2ccccc21	-1%	-9%	2
SMILES	ALDH1A1 inh	HPGD block	PNC inhibitor
Cc1ccc(OCCCN2C(=O)C(=O)c3cccc(C)c32)cc1	0.071µM*	18µM*	64
COc1ccc(C)cc1NC(=O)C1CCN(C(=O)Cc2ccccc2)CC1	3%	.	.
O=C(NCCC1=CCCCC1)C1CCN(C(=O)Cc2ccccc2)CC1	5µM*	.	.
Cc1cc(C)n(-c2nc3sc4c(c3c3nnc(SCC(N)=O)n23)CC(C)(C)OC4)n1	-1%	-28%	-100*
COc1ccccc1CNC(=O)c1ccc(OC(F)F)c(OC)c1	-1%	0%	?
O=C(NCc1ccccn1)C(=O)N/N=C/c1ccc2c(c1)OCO2	-8%	.	.
COc1ccc(NC2=Nc3cccc4cccc2c34)cc1	-13%	-12%	68
Cc1n[nH]c(=S)n1/N=C/c1ccccc1	-6%	?	41
N#CC(CO)(Cc1ccc(OC(F)F)cc1)c1nc2ccccc2[nH]1 (configuration not stated)	-4%	2%	?
CCOCCCNC(=O)Cn1cnc2sc(C)c(S(=O)(=O)N3CCN(c4ncccn4)CC3)c2c1=O	-2%	.	.
COc1cc2cccc(OC)c(=O)c2c(O)c1OC	9%	-1%	-23
NCCCCCCCCCCN	5%	-10%	.
CCOC(=O)C1(Cc2cccc(Cl)c2)CCCN(C(=O)c2cccc(C)n2)C1 (configuration not stated)	3%	.	.
CCOC(=O)c1ccc(N2C(=O)CC(N(C)CCc3ccc(OC)c(OC)c3)C2=O)cc1 (configuration not stated)	10µM*	-3%	24
O=C(Nc1cc(Cl)c(O)c(Cl)c1)C1CCCO1 (configuration not stated)	?	25µM*	-2
Cc1cc(C(=O)CCl)c(C)n1-c1cccc(S(=O)(=O)N2CCOCC2)c1	0.18µM*	.	.
O=C(CCCN1CCC(O)(c2ccc(Br)cc2)CC1)c1ccc(F)cc1	8%[20.9 µM]	2%	.
Cc1ccc2c(c1)cc(CN(C(=O)N1CCOCC1)C1CCCC1)c1nnnn12	2%	.	.
O=[N+]([O-])c1cccc(/C=N\N=C2c3ccccc3-c3ccccc32)c1O	-7%	28µM*	?
COc1ccc(CC(=O)Nc2ccc(-c3ccc4nnc(C)n4n3)cc2)cc1OC	2%	.	.
c1ccc(CN2CCN(C(c3ccccc3)c3nnnn3Cc3ccccc3)CC2)cc1 (configuration not stated)	-13%	-9%	25
NC(=O)C1CCN(S(=O)(=O)Cc2ccccc2Cl)CC1	-4%	.	.
COC(=O)CCCNC(=O)c1ccccn1	16%	.	.
NC(=O)CSc1nc2c(sc3ccccc32)c(=O)n1CCCC(=O)NCC1CCCO1 (configuration not stated)	-14%	.	.
Cc1ccc(SCC(=O)NCC(C)C)cc1	-1%	16µM*	-15
SMILES	ALDH1A1 inh	HPGD block	PNC inhibitor
COC(=O)Nc1sc2c(c1C(N)=O)CCCCCC2	8.9µM*	14µM*	-8
CCCCn1c(CCC)nc([N+](=O)[O-])c1Sc1ccc(Cl)cn1	7.1µM*	-15%	?
Cc1ccc2nsnc2c1NS(=O)(=O)c1c(C)ccc2nsnc12	-4%	-6%	-13
N#Cc1c(-c2cccnc2)c2c([nH]c1=S)CCCC2	?	.	22
c1ccc(OCCOCCN2CCN(C(c3ccccc3)c3ccccc3)CC2)cc1	?	-12%	45
CCN(CC)S(=O)(=O)c1ccc2c(c1)nc(SCC(N)=O)n2-c1ccc(OC)cc1	?	22µM*	-10
CCn1cc(CNC(=O)/C=C/c2ccc([N+](=O)[O-])cc2)cn1	11%	-3%	?
O=C(NNC(=S)Nc1ccc(Cl)cc1Cl)c1ccncc1	3.2µM*	?	-1
Cc1ccccc1OCc1nc2ccccc2c(=O)n1/N=C/c1cn[nH]c1-c1ccc(Br)cc1	3%	32µM*	?
Cc1ccc(N2C(=O)c3ccccc3C2Nc2cccnc2)nc1 (configuration not stated)	-6%	-1%	24
O=C(O)CSc1nc2ccccc2o1	3%	-16%	-7
